Screens: PubChem, National Center for Advancing Translational Sciences (NCATS)
The list is not random: actives were taken first. Their share in the collection is about 3.3%.
Tau fibril ThT: qHTS for Inhibitors of Tau Fibril Formation, Thioflavin T Binding; Potency, µM (highest dose often 57.4 µM), for inactives: top-dose activity, negative = inhibition, hits mostly inhibitors; 2.1% of 270,000 active; recombinant tau K18 P301L, heparin-induced fibrillization, ThT fluorescence; Microtubule-associated protein tau (Homo sapiens), P10636; note: nearly all actives have a fitted effect of over 55% in size
Target sequence (P10636 561-689 P618L limits assumed): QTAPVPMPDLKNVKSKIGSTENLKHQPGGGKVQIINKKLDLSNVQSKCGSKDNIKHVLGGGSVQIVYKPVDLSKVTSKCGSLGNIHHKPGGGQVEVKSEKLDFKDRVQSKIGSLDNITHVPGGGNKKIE
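In this qHTS, human K18 P301L tau is incubated with compound and heparin for 6 hr at 37 C, and Thioflavin T fluorescence then reports fibril load.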
Tau fluor counter: Counterscreen qHTS for Inhibitors of Tau Fibril Formation, Fluorescence Polarization | tau K18 P301L (four-repeat tau fragment) Alexa594 fluorescence, heparin fibrillization | 0.93% of 280,000 active | Potency, µM (titrated, usually from 57.7 µM), without a hit: at the highest dose activity change, negative = decrease; note: nearly all actives have a fitted effect of over 55% in size
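Human K18 P301L tau (15 uM unlabeled plus 0.24 uM Alexa 594-labeled, final) in 100 mM sodium acetate pH 7 was mixed with compound and 20 uM heparin and incubated 6 hr at 37 C.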
NPSR antagonist: qHTS Assay for Antagonists of the Neuropeptide S Receptor: cAMP Signal Transduction | Potency, µM (doses to about 38.3 µM), without a hit: top-dose activity change, negative = inhibition, usual class: inhibitors | CHO-NPSR cells, cAMP TR-FRET, antagonist mode | Q6W5P4 | 1% of 220,000 active | AID 1461, 2008; note: nearly all actives have a fitted effect of over 50% in size
Target sequence (Q6W5P4 whole entry, looked up): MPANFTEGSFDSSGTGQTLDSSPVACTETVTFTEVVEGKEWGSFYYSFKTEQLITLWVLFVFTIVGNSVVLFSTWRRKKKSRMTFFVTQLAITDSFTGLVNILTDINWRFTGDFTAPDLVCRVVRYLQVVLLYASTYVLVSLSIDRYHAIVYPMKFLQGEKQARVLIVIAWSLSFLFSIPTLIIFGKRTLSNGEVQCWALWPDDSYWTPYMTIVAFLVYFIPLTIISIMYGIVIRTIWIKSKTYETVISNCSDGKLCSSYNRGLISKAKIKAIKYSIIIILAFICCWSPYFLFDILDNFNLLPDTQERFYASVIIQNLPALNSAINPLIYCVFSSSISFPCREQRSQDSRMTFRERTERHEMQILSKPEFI
Luc counter: Counterscreen for Luciferase (Kinase-Glo TM) Inhibition; Luciferin 4-monooxygenase (Photuris pensylvanica), Q27757; Potency, µM (top dose mostly 38.3 µM), inactives show at the highest dose activity change, negative = inhibition, most hits filed as inhibitors; Kinase-Glo luciferase, ATP luminescence, 8 min; 0.28% of 200,000 active; AID 1379, 2008; note: nearly all actives have a fitted effect of over 60% in size
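Compound is pinned into ATP-containing buffer (10 uM ATP, imidazole pH 7.2, 7 mM MgCl2). Kinase-Glo luciferase reagent is then added. Light output is recorded following an 8-min room-temperature incubation.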
Tau FP inhib: qHTS for Inhibitors of Tau Fibril Formation, Fluorescence Polarization. Microtubule-associated protein tau (Homo sapiens), P10636. 0.39% of 280,000 active. K18 P301L tau heparin fibrillization, Alexa594 FP, 6 h. Potency, µM (doses to about 57.7 µM), without a hit: at the top dose activity, negative = inhibition, hits mostly inhibitors. AID 1468, 2008; note: nearly all actives have a fitted effect of over 55% in size
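Read-out: fluorescence polarization of Alexa 594-labeled tau (0.24 uM), 555 nm excitation, 632 nm emission. Mixtures held 15 uM unlabeled K18 P301L, compound and 20 uM heparin, pH 7 acetate buffer, incubated 6 hr at 37 C.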
Starred values were filed as active, the others as inactive; u = inconclusive; x = not tested or not shown; [ ] = another dose, or the depositor's remark. Calls come from the whole dose curve; as a rule, active = well fitted curve in the direction sought with a large enough effect; inconclusive = small, poorly fitted or top-dose-only effect, or another doubt; inactive = no such curve, though single readings can be large; an effect the other way counts as inactive or inconclusive. % is set by controls: 0 for no effect and ±100 for the full control effect; potency is the fitted concentration of half-maximal effect.

SMILES | Tau fibril ThT | Tau fluor counter | NPSR antagonist | Luc counter | Tau FP inhib
O=Cc1cn(CC(O)CN2CCCCC2)c2ccccc12 (stereo unspecified) | 0% | 1% | -16% | -1% | 8%
Cc1cccc(OCCn2cc(/C=N/NC(=O)c3ccncc3)c3ccccc32)c1 | u | 16µM*[quencher] | 20% | -1% | 2%
CCOC(=O)c1sc(NC(=O)CSc2n[nH]c(-c3ccncc3)n2)c(C#N)c1C | -18% | -21% | -25%[46.1 µM] | -4% | -6%
CC(=O)n1cc(C(C[N+](=O)[O-])SCCN)c2ccccc21 (stereo unspecified) | 13µM* | -19% | 10µM* | -4% | -10%
COC(=O)/C(C(C)=O)=C(\C=C\N(C)C)N(C)C | -5% | -6% | -6%[46.1 µM] | -2% | 11%
Cc1ccc(CNC(=O)Cn2ccn(-c3ccc(C)c(C)c3)c(=O)c2=O)cc1 | -3% | -8% | x | x | -10%
COc1ccccc1CNc1nc(-c2ccc(N(C)C)cc2)nc2ccccc12 | 16µM* | 11µM*[quencher] | x | -4% | u
COc1ccc2nc3c(cc2c1)Cc1ccccc1-3 | u | u | x | 13µM* | 1%
O=Nc1c(-c2c(O)[nH]c3cc(Br)ccc23)[nH]c2ccccc12 | 2.2µM* | 8.9µM*[quencher] | u | -24% | u
Oc1cc(-c2ccccc2)c2ccccc2c1 | 14µM* | u | 4% | -3% | u
COc1cccc2c1C(=O)C=C(C)C2=O | 7.1µM* | 7.1µM*[quencher] | -5% | 3% | u
COCCNc1oc(-c2ccc(COc3ccc(OC)cc3)o2)nc1C#N | -8% | u | x | x | 8%
Cn1c(=O)c2c(SCC(=O)N3CCc4ccccc43)nc(-c3ccccc3Cl)nc2n(C)c1=O | -1% | 3% | x | x | 1%
O=C(Cn1c(=O)c2cccn2c2ccccc21)NCCc1ccccc1 | 18% | u | x | x | 14µM*
O=c1[nH]c2c(s1)C(c1ccc(O)cc1)C1C3CCC(C3)C1S2 (stereo unspecified) | u | -23% | 10µM* | -1% | 6%
N#Cc1ccccc1OCC(=O)N1CCN(c2ccccc2F)CC1 | -17% | -22% | x | x | 3%
S=C(NCc1ccncc1)Nc1ccc(Cl)c(Cl)c1 | 11% | -20% | 7% | -2% | u
COC(=O)N/N=C\c1cccc(OC(=O)c2cccs2)c1 | -13% | -16% | 10% | -2% | -13%
COc1ccccc1NS(=O)(=O)c1cc([N+](=O)[O-])ccc1N/N=C/c1sc(N2CCOCC2)nc1-c1ccccc1 | u | u | -16% | 0% | 17%
COc1cc(/C=C/c2ccc3cccc([N+](=O)[O-])c3n2)ccc1OCC#N | u | u | -11% | 6% | -9%
CCOc1ccc(/C=C/C(=O)c2ccccc2)cc1 | u | -19% | 10% | x | 6%
O=[N+]([O-])c1cc(C(F)(F)F)cc([N+](=O)[O-])c1NCCNC(=S)Nc1ccc(Cl)c(Cl)c1 | u | 5.6µM*[quencher] | u | x | u
O=C(c1ccccc1)c1ccc2nc(-c3ccc(NC(=O)c4ccccc4Br)cc3)[nH]c2c1 | u | u | u | -2% | u
CCc1ccc(-n2nc3ccc(NC(=O)c4cc5ccccc5o4)cc3n2)cc1 | u | -6% | x | x | -7%
Oc1ccc2ccccc2c1Br | -11% | -6% | -2% | -1% | 1%
SMILES | Tau fibril ThT | Tau fluor counter | NPSR antagonist | Luc counter | Tau FP inhib
Cc1cc(NC(=O)Nc2nnc(N3CCCCC3)s2)ccc1Br | -1% | -6% | x | x | -1%
COc1ccc(C2=CC3=CC(=O)C(C)(O)C(=O)C3=CO2)cc1 (stereo unspecified) | -15% | -11% | x | -1% | 6%
COc1ccc(CCCc2nnc(SCC(=O)Nc3ccc(C)cc3C)o2)cc1 | -12% | -9% | x | x | 10%
Cc1[nH]c2ccccc2c1Cc1nnc(SCc2ccccc2)o1 | u | 18µM*[quencher] | -23%[46.1 µM] | -2% | u
Cc1ccc2c(c1)/C(=C/c1ccco1)C(=O)N2 | 11µM* | -21% | -22% | 2% | 3%
Cc1[nH]c2ccccc2c1/C=N/NC(=S)NCc1ccccc1 | u | 13µM*[quencher] | -16% | -1% | -8%
Cc1ccc(-c2nn3c(-c4ccccc4)nnc3c3ccccc23)cc1 | u | -17% | x | x | -13%
O=C(COc1cccnc1[N+](=O)[O-])c1ccc(Cl)s1 | 5µM* | u | 17% | x | 10µM*
Cc1ccc(NC(=O)Nc2nnc(N(C)C3CCCCC3)s2)c(Cl)c1 | -1% | -7% | x | x | -2%
COc1cc2cc(CN(Cc3nnnn3Cc3ccco3)C3CCCCC3)c(=O)[nH]c2cc1OC | 16µM* | u | 1%[46.1 µM] | -6% | u
Cc1c(Cl)cccc1NC(=S)N1CCCN(Cc2ccccc2F)C1 | -2% | u | -29% | 2% | -9%
Cc1cc(=O)c2c(O)cc(O)c(C)c2o1 | 25µM* | 28µM*[quencher] | x | -7% | u
CCOC(=O)c1ccc(NC(=O)Nc2ccc3snnc3c2)cc1 | 4% | -25% | x | x | 11µM*
CN1CCC2(CC1)CCN(C(=O)c1cc(C(F)(F)F)cc(C(F)(F)F)c1)CC2 | x | x | x | 1% | x
O=C(CSc1ncc(S(=O)(=O)c2ccc(Cl)cc2)c(=O)[nH]1)Nc1cccc(C(F)(F)F)c1 | -6% | -13% | x | x | -2%
CCOc1ccc(N2CC(NC(=O)c3cc4ccccc4o3)CC2=O)cc1 (stereo unspecified) | -12% | -12% | x | x | -8%
Cc1c(C(=O)NN2CCCCC2)nn(-c2ccc(Cl)cc2Cl)c1-c1ccc(I)cc1 | u | 2% | 10µM* | -1% | 2%
O=C(NC(=S)Nn1cnc2c(cnn2-c2ccccc2)c1=O)c1ccccc1 | -4% | -2% | 6% | -1% | 2%
O=C(/C=C/c1c(F)cccc1Cl)Nc1ncccn1 | -1% | 7% | -1% | -9% | 6%
COc1ccc(-c2[nH]c(-c3ccc(F)cc3)nc2SCC(=O)NCc2ccco2)cc1OC | u | u | -6%[46.1 µM] | 2% | u
COc1cc(OC)c(N(C)S(=O)(=O)c2cccc(C(=O)OCC(=O)c3c[nH]c4ccccc34)c2)cc1Cl | 10% | u | -9% | 5% | 13µM*
CC(C(=O)Nc1cccc([N+](=O)[O-])c1)[n+]1ccccc1 (stereo unspecified) | 22µM* | 13%[2.34 µM] | -15% | 0% | -55%
COc1cccc(-c2cn3c(n2)sc2cc(C(=O)NCCCc4ccccc4)ccc23)c1 | -5% | 1% | x | x | -6%
COc1ccc(N2C(=O)CC(Sc3ccccc3C(=O)O)C2=O)c([N+](=O)[O-])c1 (stereo unspecified) | 14µM* | u | 11% | 1% | -8%
Cc1[nH]c2ccccc2c1/C=N/NC(=O)Nc1ccccc1 | u | u | -18% | -2% | 11%
C/C(=N\NC(=O)c1ccccn1)c1ccc(C(=O)O)s1 | -4% | -8% | 6% | 14µM* | -5%
